17 compounds from PubChem BioAssay (NCI) can be followed below.

Test systems include T-47D breast; BT-549 breast; MDA-MB-435 melanoma; SW-620 colon; MCF7 breast; HCT-116 colon; HCC-2998 colon; KM12 colon; MDA-MB-468 breast.
Experiment in all cases: NCI-60 one-dose screen, 48 h (100 = growth as untreated, 0 = no growth, -100 = all killed)
What all share (settings): 10 µM

Each structure is given as a SMILES string. Several values for one entry are separate records, joined by “and”; a condition that tells them apart may be missing. Equal values may be shown once. The panel holds about 83,000 compounds, 20% with a hit somewhere; the sample as a whole holds those more often.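 In brief: 96-well plates, 48 h treatment, single concentration, percent growth endpoint.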 Unmarked numbers belong to inactive results. Activity calls are given as the source filed them. Rule for the calls: active = growth percent below 10; inactive = the rest.

On to `COc1cc2c3c(n(CCCNC(C)C)c(=O)c2cc1OC)-c1nc2c(cc1C3=O)OCO2`, for which the growth in the experiment on T-47D breast was 43.9%; with BT-549 breast it was 49.1%; in the experiment with MDA-MB-435 melanoma, -86.9% (active); with SW-620 colon, -62.8% (active); with MCF7 breast, -89.8% (active); in the experiment on HCT-116 colon, -60.4% (active). Further, the growth is 65.5% with HCC-2998 colon, -90.1% (active) in the experiment on KM12 colon and -9.99% (active) in the experiment with MDA-MB-468 breast.
Turning to `CN1CCN(c2ccc(C(=O)/C=C/c3ccc(C#N)cc3)cc2)CC1`, the growth in the experiment on T-47D breast is 87.4%; in the experiment with BT-549 breast, 91.1%; in the experiment with MDA-MB-435 melanoma, 28.1%; in the experiment on SW-620 colon it was 35.5%; in the experiment with MCF7 breast it was 6.57% (active); in the experiment on HCT-116 colon it was 18%. Further, the growth in the experiment with HCC-2998 colon is 47%; in the experiment on KM12 colon, 46.8%; with MDA-MB-468 breast, 26.5%.
`Cc1ccc(/C(N)=N/c2sc(-c3ccccc3)nc2-c2ccccc2)cc1`: the growth in the experiment on T-47D breast was 58.3%; with BT-549 breast, 88.4%; in the experiment on MDA-MB-435 melanoma, 79.6%; with SW-620 colon, 79.4%; in the experiment on MCF7 breast it was 55.9%; with HCT-116 colon, 53.5%. Further, the growth in the experiment with HCC-2998 colon is 79.8%; in the experiment with KM12 colon, 41.4%; in the experiment on MDA-MB-468 breast, 75.6%.
Regarding `CC[C@@]1(O)C(=O)OCc2c1cc1n(c2=O)Cc2c-1nc1cc(F)c(C)c3c1c2[C@@H](N)CC3`, the growth with T-47D breast is -3.93% (active); in the experiment on BT-549 breast it was -10.7% (active); in the experiment with MDA-MB-435 melanoma, -41.9% (active); in the experiment on SW-620 colon, 8.5% (active); in the experiment on MCF7 breast, 8.66% (active); in the experiment on HCT-116 colon it was 0.118% (active). In addition, the growth with HCC-2998 colon was -45.4% (active); in the experiment with KM12 colon, 3.85% (active); with MDA-MB-468 breast, -77.2% (active).
Regarding `COc1ccc(C2NC(=S)NC(C)=C2C(=O)OC(C)C)cc1OC` (stereo not drawn), the growth in the experiment on T-47D breast was 91.1%; in the experiment with BT-549 breast it was 103%; with MDA-MB-435 melanoma it was 104%; in the experiment on SW-620 colon, 103%; in the experiment with MCF7 breast, 108%; in the experiment with HCT-116 colon, 99.3%. In addition, the growth in the experiment with HCC-2998 colon was 114%; in the experiment with KM12 colon it was 103%; in the experiment on MDA-MB-468 breast, 98.9%.
For `O=C1CCC(N2Cc3c(NCc4ccc(-c5ccccc5)cc4)cccc3C2=O)C(=O)N1` (stereo not drawn), the growth in the experiment on T-47D breast was 41.5%; in the experiment on BT-549 breast it was 23.4%; in the experiment with MDA-MB-435 melanoma, 93.2%; in the experiment on SW-620 colon it was 51.3%; with MCF7 breast, 76%; in the experiment with HCT-116 colon, 74.7%. For the same compound, the figures for the growth in the experiment on HCC-2998 colon, in the experiment with KM12 colon and with MDA-MB-468 breast were 67.4%, 75.3% and -12.6% (active), respectively.
Take `COc1cc(-c2nc3cc(Cl)c(Cl)cc3[nH]2)ccc1OCc1nnc(-c2ccc(Br)cc2)o1`: the growth in the experiment with T-47D breast is -38.4% (active); in the experiment with BT-549 breast it was -73.4% (active); in the experiment with MDA-MB-435 melanoma, -18.7% (active); in the experiment with SW-620 colon, 21.6%; in the experiment with MCF7 breast it was 5.68% (active); with HCT-116 colon it was 2.89% (active). Besides, the growth is 69.2% in the experiment with HCC-2998 colon, 46.1% in the experiment on KM12 colon and -10.9% (active) in the experiment on MDA-MB-468 breast.
For `COc1ccc(-c2cc(C(=O)N=Nc3c(O)[nH]c4ccc(Br)cc34)c3ccccc3n2)cc1`, the growth in the experiment on T-47D breast is 58.4%; in the experiment with BT-549 breast, 96.3%; with MDA-MB-435 melanoma it was 52.7%; with SW-620 colon, -59.9% (active); with MCF7 breast, -6.48% (active); with HCT-116 colon it was 16.9%. Further, the figures for the growth in the experiment with HCC-2998 colon, with KM12 colon and in the experiment on MDA-MB-468 breast were 23.4%, 23.1% and 11.1%, respectively.
Take `N#Cc1c(-c2ccc(Cl)cc2)cc(-c2ccccc2)nc1OCc1ccccc1`: the growth with T-47D breast is 52.3%; in the experiment on BT-549 breast, 83.4%; with MDA-MB-435 melanoma it was 96.1%; in the experiment with SW-620 colon, 84%; with MCF7 breast it was 53.8%; in the experiment on HCT-116 colon, 53.7%. For the same compound, the growth in the experiment on HCC-2998 colon was 95%; in the experiment with KM12 colon, 82.6%; in the experiment with MDA-MB-468 breast, 65.4%.
`CCOc1ccc2ncc(C#Cc3cncc(C(=O)Nc4ccc(CN5CCN(C)CC5)c(C(F)(F)F)c4)c3)n2n1`: the growth in the experiment with T-47D breast was 71.9%; in the experiment with BT-549 breast, -60.9% (active); in the experiment with MDA-MB-435 melanoma, -74.2% (active); in the experiment with SW-620 colon, -62.1% (active); with MCF7 breast it was -63.7% (active); in the experiment with HCT-116 colon, -48% (active). In addition, the growth with HCC-2998 colon is -89.3% (active); with KM12 colon, -91.1% (active); in the experiment on MDA-MB-468 breast, -76.1% (active).
As for `COc1ccc(-c2ccc(/C=N/NC(=O)c3[nH]c4ccc(Br)cc4c3-c3ccccc3)s2)cc1`, the growth in the experiment on T-47D breast was 72%; in the experiment on BT-549 breast it was 117%; in the experiment on MDA-MB-435 melanoma, 107%; with SW-620 colon, 44.8%; in the experiment on MCF7 breast, 6.19% (active); in the experiment on HCT-116 colon, 37.5%. Also, the growth in the experiment on HCC-2998 colon is 112%; with KM12 colon, 85.5%; in the experiment with MDA-MB-468 breast it was 76.6%.
With `COc1ccc(C2N(c3ccc(Br)cc3)N=C(C(C)=O)N2[C@H]2[C@H](OC(C)=O)O[C@H](COC(C)=O)[C@@H](OC(C)=O)[C@@H]2OC(C)=O)cc1` (stereo partly drawn), the growth is 52.8% in the experiment on T-47D breast; 91.2% in the experiment with BT-549 breast; 83.7% with MDA-MB-435 melanoma; 82.5% with SW-620 colon; 62.7% in the experiment with MCF7 breast; 69% with HCT-116 colon. Also, the growth in the experiment on HCC-2998 colon is 75.4%; in the experiment on KM12 colon, 70.6%; with MDA-MB-468 breast, 72.6%.
With `CC(C)Sc1nc(NC2CC2)c(C#N)c(-c2ccccc2)n1`, the growth in the experiment with T-47D breast was 92.7%; in the experiment with BT-549 breast it was 91.2%; in the experiment on MDA-MB-435 melanoma, 98.6%; in the experiment with SW-620 colon it was 100%; with MCF7 breast, 88.1%; in the experiment on HCT-116 colon, 46.7%. Besides, the growth in the experiment on HCC-2998 colon is 97%; with KM12 colon it was 94.7%; with MDA-MB-468 breast, 80.4% and 99.9%.
For the compound `COc1ccc(OC)c(-c2cc(-c3c[nH]c4ccccc34)nc(N)c2C#N)c1`, the growth with T-47D breast is 0.648% (active); with BT-549 breast, -25.4% (active); with MDA-MB-435 melanoma it was -5.04% (active); with SW-620 colon it was 6.61% (active); in the experiment with MCF7 breast, 3.84% (active); with HCT-116 colon, -45.8% (active). Besides, the growth with HCC-2998 colon is -37.1% (active); with KM12 colon, -27.6% (active); with MDA-MB-468 breast, -9.53% (active).
With `COc1ccc(CN2[C@@H](C(=O)NCc3ccc(C(=O)NO)cc3)Cc3c([nH]c4ccccc34)[C@@H]2C)cc1`, the growth was 13.9% in the experiment on T-47D breast; 43.6% with BT-549 breast; -36.4% (active) in the experiment on MDA-MB-435 melanoma; -31.3% (active) in the experiment with SW-620 colon; 15.8% with MCF7 breast; 9.97% (active) in the experiment with HCT-116 colon. For the same compound, the growth in the experiment with HCC-2998 colon is 14.6%; in the experiment on KM12 colon it was 20.4%; in the experiment with MDA-MB-468 breast, 7.58% (active).
Take `O=C(/C=C/Nc1ccccc1)c1ccc2c(c1)Nc1ccccc1S2`: the growth in the experiment on T-47D breast is 78.1%; in the experiment with BT-549 breast, 95.6%; in the experiment on MDA-MB-435 melanoma, 85%; in the experiment on SW-620 colon, 89.3%; in the experiment on MCF7 breast it was 68.6%; in the experiment on HCT-116 colon it was 79.2%. Also, the growth is 95.4% with HCC-2998 colon, 87% in the experiment on KM12 colon and 61.5% in the experiment with MDA-MB-468 breast.
`COc1ccc(-c2ccc(/C=N/NC(=O)c3[nH]c4ccc(Br)cc4c3-c3ccccc3)o2)cc1`: the growth is 37.4% in the experiment with T-47D breast; 75.6% with BT-549 breast; -45.1% (active) in the experiment on MDA-MB-435 melanoma; 32.4% in the experiment with SW-620 colon; 10.3% in the experiment with MCF7 breast; 18.3% in the experiment on HCT-116 colon. Moreover, the growth is 63% in the experiment with HCC-2998 colon, 39.8% with KM12 colon and -2.91% (active) with MDA-MB-468 breast.
